Assay outcomes deposited in PubChem BioAssay by The Scripps Research Institute Molecular Screening Center.
The entries come from a sample that favours hits as a whole.
TbREL1 primary = TbREL1 RNA ligase inhibitors, primary screen, biochemical, FRET fluorescence | inhibition, % at 9.66 µM | TbREL1 RNA ligation | AID 1117264, 2014 | RNA-editing ligase 1, mitochondrial (Trypanosoma brucei brucei), P86926 | 89,000 tested, 0.49% active;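 active = inhibition above the mean inhibition across all screened compounds plus 3 SD, cut at about 11% in these data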;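 also: 0% = plate median of test wells and 100% = NSC42067 control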
Target sequence (P86926 whole entry, looked up): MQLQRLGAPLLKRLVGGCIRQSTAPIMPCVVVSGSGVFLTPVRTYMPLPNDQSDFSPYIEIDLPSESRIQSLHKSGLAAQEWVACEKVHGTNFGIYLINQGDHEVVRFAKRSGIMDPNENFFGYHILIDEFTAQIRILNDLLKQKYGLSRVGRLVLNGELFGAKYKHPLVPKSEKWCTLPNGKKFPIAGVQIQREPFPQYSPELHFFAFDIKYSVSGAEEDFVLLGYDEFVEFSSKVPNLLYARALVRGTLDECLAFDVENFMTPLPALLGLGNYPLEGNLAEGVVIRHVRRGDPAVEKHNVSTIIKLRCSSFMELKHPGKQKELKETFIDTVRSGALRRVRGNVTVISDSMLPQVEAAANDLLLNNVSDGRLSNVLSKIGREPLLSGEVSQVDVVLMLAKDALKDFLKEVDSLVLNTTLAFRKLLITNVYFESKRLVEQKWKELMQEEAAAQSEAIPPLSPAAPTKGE
TbREL1 conf = TbREL1 RNA ligase inhibitors, confirmation, biochemical, FRET fluorescence, triplicate; shares compounds with TbREL1 primary; TbREL1 RNA ligation; inhibition, % at 9.66 µM; 390 tested, 37% active;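 active = mean inhibition across replicates above a set limit taken from the earlier primary screen, cut at about 11% in these data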;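 also: 0% = REL1 with substrate and DMSO and 100% = REL1 plus control inhibitor NSC42067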
Active calls of the source: *.

What do the screens show for `CN(Cc1ccccc1Cl)C(=O)CN1C(=O)C2(OCCCO2)c2ccccc21`?
TbREL1 primary: 0

What do the screens show for `CCOc1ccc2nc(N(CCCN(C)C)C(=O)c3ccc(S(=O)(=O)N4CCCC4)cc3)sc2c1`?
TbREL1 primary: 1

What do the screens show for `CC(=O)Nc1ccc(S(=O)(=O)N2CCN(c3ccc(C(C)=O)cc3)CC2)cc1`?
TbREL1 primary: 5

Results for Cc1ccc(S(=O)(=O)N2CCCC(C(=O)Nc3c(C)n(C)n(-c4ccccc4)c3=O)C2)cc1 (stereo not given) ?
TbREL1 primary: -1

What do the screens show for `Cc1ccc(-n2c(SCC(=O)c3ccc(O)c(O)c3)nnc2-c2ccccc2)cc1`?
TbREL1 primary: -4

What do the screens show for `CC(C)NCCOCCOc1ccc(Cl)cc1Br`?
TbREL1 primary: 2

Results for COc1ccccc1NC(=O)OCCN1CCCC12CCC(c1ccccc1)CC2 (stereo not given) ?
TbREL1 primary: 4

Results for COC(=O)C1=C(C)N(Cc2ccccc2C(F)(F)F)C(=NCc2ccc3c(c2)OCO3)NC1c1ccc(C(F)(F)F)cc1 (stereo not given) ?
TbREL1 primary: 14*; TbREL1 conf: 21*

Results for Cc1ccc(C)c(NC(=O)CN2C(=O)CCSc3ccccc32)c1 ?
TbREL1 primary: 5

How did Oc1ccccc1/C=N/Nc1cc(N2CCCC2)nc(N2CCCC2)n1 do in these assays?
TbREL1 primary: 19*; TbREL1 conf: 38*

What do the screens show for `C(=N/N1CCN(c2ccccc2)CC1)/c1ccco1`?
TbREL1 primary: -6

What do the screens show for `COC(=O)C1=C(C)N(Cc2cccc(C(F)(F)F)c2)C(=NCc2ccc(C(F)(F)F)cc2)NC1c1ccccc1C(F)(F)F` (stereo not given)?
TbREL1 primary: 18*; TbREL1 conf: 22*

How did Oc1cccc(C=NCc2ccccc2)c1O do in these assays?
TbREL1 primary: 12*

What do the screens show for `CC(=O)NC(Cc1ccccc1)P(=O)(O)O` (stereo not given)?
TbREL1 primary: 0

Results for Cc1nc(C)n(CC(O)COc2ccc3ccccc3c2)n1 (stereo not given) ?
TbREL1 primary: -3

How did Cc1ccc(-n2c(SCC(=O)Nc3ccc(S(=O)(=O)Nc4nccs4)cc3)nnc2-c2cccs2)cc1 do in these assays?
TbREL1 primary: -5

What do the screens show for `c1ccc(-c2cccc(CNc3nc(-c4ccccn4)nnc3-c3ccccc3)c2)cc1`?
TbREL1 primary: 5

Results for Cn1cccc1C=NNC(=O)c1cc(-c2ccc(Cl)cc2)n[nH]1 ?
TbREL1 primary: 1

What do the screens show for `COc1ccc(-c2nc(SC)n(S(=O)(=O)c3ccccc3)n2)cc1`?
TbREL1 primary: 2

What do the screens show for `Cn1c(SCc2ccc(C(C)(C)C)cc2)nnc1-c1ccco1`?
TbREL1 primary: 0

Results for Clc1ccc(CN2CCN(N=Cc3ccncc3)CC2)cc1 ?
TbREL1 primary: -3

How did COc1ccc(C2C(C(=O)N3CCC(C)CC3)CC(=O)N2c2ccc(OC)cc2)cc1 (stereo not given) do in these assays?
TbREL1 primary: 0

How did COC(=O)c1ccc(S(=O)(=O)N2CCC(NC(=O)COc3ccc(F)cc3)CC2)cc1 do in these assays?
TbREL1 primary: 1

Results for COc1ccc(/C=C2/CN(Cc3ccc(OC)cc3OC)C3=NC(c4ccc5ccccc5c4)CC(=O)N32)cc1 (stereo not given) ?
TbREL1 primary: 11

Results for O=C(O)CCN1C(=O)/C(=C/c2ccc(F)cc2F)SC1=S ?
TbREL1 primary: -3

Results for O=C(Nc1nc(-c2ccco2)c(-c2ccco2)s1)c1cnccn1 ?
TbREL1 primary: 20*; TbREL1 conf: 3

What do the screens show for `CCN1CCN(CC(=O)Nc2cc(C(F)(F)F)ccc2OCCOC)CC1`?
TbREL1 primary: 15*; TbREL1 conf: 5

Results for O=C(C1CCN(S(=O)(=O)c2ccc3[nH]c(=O)oc3c2)CC1)N1CCCC1 ?
TbREL1 primary: 5

Results for COc1ccc(-c2noc(CNC(=O)c3ccoc3C)n2)cc1 ?
TbREL1 primary: 15*; TbREL1 conf: 2

Results for CC(C)C[C@H](NC1(C(=O)NC2CCCCC2)CCN(C)CC1)C(=O)NCC(c1ccccc1)c1ccccc1 ?
TbREL1 primary: 17*; TbREL1 conf: 18*

Results for COc1ccc2c(c1)N[C@@](CCN1C(=O)c3ccccc3C1=O)(c1[nH]c3ccccc3c1CCN1C(=O)c3ccccc3C1=O)C2=O ?
TbREL1 primary: 2

How did O=C(NCc1ccccc1Cl)O[C@H]1CC[C@@]23CCCN2C(=O)CCC[C@H]3C1 do in these assays?
TbREL1 primary: -1

How did O=C1CCC2(CCC(c3ccccc3)CC2)N1CC[C@@H](O)c1ccccc1 (stereo not given in full) do in these assays?
TbREL1 primary: -2

What do the screens show for `Cc1noc(C)c1NC(=O)Nc1ccc2c(c1)C(=O)N([C@@H](C)CO)C[C@@H](C)[C@H](CN(C)S(=O)(=O)c1ccc(F)cc1)OCCCC[C@H](C)O2`?
TbREL1 primary: -2

Results for COc1ccc([C@H]2OC(=O)C[C@H]2C(=O)N2CCCCC2)cc1OC ?
TbREL1 primary: -1

Results for CC(=O)C1=C(C)N(Cc2ccc(F)cc2)C(=S)NC1c1ccc(Cl)cc1 (stereo not given) ?
TbREL1 primary: -8

What do the screens show for `CC(C)(N[C@@H](Cc1ccccc1)C(=O)NCCc1c[nH]c2ccccc12)C(=O)NC1CCCCC1`?
TbREL1 primary: -6

What do the screens show for `COc1ccc(NS(=O)(=O)c2ccc3c(c2)[C@H]2C=CC[C@H]2[C@@H](c2ccc(C(=O)O)cc2)N3)cc1`?
TbREL1 primary: 15*; TbREL1 conf: 17*

Results for COC(=O)C1=C(C)N(Cc2cccc(C(F)(F)F)c2)C(=NCc2ccc(C(F)(F)F)cc2)NC1c1ccc(C(F)(F)F)cc1 (stereo not given) ?
TbREL1 primary: 8

What do the screens show for `O=C(NCC(c1ccccc1)c1ccccc1)[C@H](Cc1c[nH]c2ccccc12)NC1(C(=O)NC2CCCCC2)CCC1`?
TbREL1 primary: -5

Results for O=c1c(-c2ccco2)[n+]([O-])c2ccccc2n1OCc1ccccc1 ?
TbREL1 primary: 1

How did O=C(NCC(c1ccccc1)c1ccccc1)[C@H](Cc1ccccc1)NC1(C(=O)NC2CCCCC2)CCOCC1 do in these assays?
TbREL1 primary: 4

How did CCCC1CCC2(CC1)CCC2OC(=O)Nc1cc(C)cc(C)c1 (stereo not given) do in these assays?
TbREL1 primary: 0

Results for CC1(C)Cc2c(c(-c3ccccc3)[nH]c(=O)c2C#N)CS1 ?
TbREL1 primary: 0

Results for COc1ccccc1-c1c(C)nn2c(N3CCC(C)CC3)cc(C)nc12 ?
TbREL1 primary: -1

What do the screens show for `Cc1cccc(NC(=O)CSc2nnc(SCc3ccc(Cl)cc3)s2)c1`?
TbREL1 primary: 5

What do the screens show for `CN(CCc1ccccn1)C(=O)c1cc2ccccn2n1`?
TbREL1 primary: 5

How did CC(C)(C)CC(=O)Nc1nnc(SCC(=O)NC2CCCC2)s1 do in these assays?
TbREL1 primary: 1

How did O=C(c1ccco1)N1CCN=C1SCc1cccc(F)c1 do in these assays?
TbREL1 primary: 1

How did COC(=O)C1=C(C)N(CCCC(=O)O)C(=O)NC1c1ccc(C(F)(F)F)cc1 (stereo not given) do in these assays?
TbREL1 primary: 1

What do the screens show for `O=C(NCCN1CCC(Cc2ccccc2)CC1)C1CCCN(S(=O)(=O)c2ccc([N+](=O)[O-])cc2)C1` (stereo not given)?
TbREL1 primary: 5
